Compounds with a hit are over-represented: about 6.5% of the library has one in this group of screens.
VACV mCherry inh = qHTS for Stage-Specific Inhibitors of Vaccinia Orthopoxvirus: mCherry Reporter Primary qHTS; Potency, µM (series often up to 36.5 µM), for the others: at the top dose activity change, negative = inhibition, most hits filed as inhibitors; actives 0.63% (n = 310,000); Vaccinia virus mCherry reporter infection, fluorescence; calls by dose curve; tested in A549 cells; further: potency means the concentration at half of the fitted maximal effect; nearly all actives have a fitted effect of over 35% in size
Lassa entry inh = qHTS for Inhibitors of binding or entry into cells for Lassa Virus. Lassa virus pseudotype entry inhibition, cell reporter. Potency, µM (doses to about 37.9 µM), inactives show at the highest dose activity change, negative = inhibition, actives largely listed as inhibitors. actives 1.2% (n = 300,000). AID 540256, 2011; calls by dose curve; tested in HEK293 cells; further: potency means the concentration at half of the fitted maximal effect; nearly all actives have a fitted effect of over 50% in size
Vaccinia Venus = qHTS for Stage-Specific Inhibitors of Vaccinia Orthopoxvirus: Venus Reporter Primary qHTS | Vaccinia virus Venus reporter expression, fluorescence | Potency, µM (top dose mostly 36.5 µM), without a hit: top-dose activity change, negative = inhibition, most hits filed as inhibitors | actives 0.46% (n = 330,000) | AID 720580, 2013; calls by dose curve; tested in A549 cells; further: potency means the concentration at half of the fitted maximal effect; nearly all actives have a fitted effect of over 30% in size
FMDV antiviral = High Throughput Screening for Foot and Mouth Disease Virus Antivirals. FMDV antiviral cell-based qHTS. Potency, µM (titrated, usually from 57.9 µM), for the others: top-dose activity change, negative = inhibition, most hits filed as inhibitors. actives 1.2% (n = 410,000). AID 1159524, 2015; calls by dose curve; tested in HEK293T cells; further: read-out not given here; potency means the concentration at half of the fitted maximal effect; nearly all actives have a fitted effect of over 45% in size
HCMV antiviral = qHTS Assay for inhibitors of the human cytomegalovirus (HCMV) | HFF cells, HCMV-luciferase reporter, 72 h; active compounds read low | activity change, negative = inhibition, % at 57.5 µM | actives 4.5% (n = 410,000) | AID 1259415, 2018; in the data active means activity change below about -60%; inconclusive means no clear call, values can overlap the other calls; inactive means above about -39%
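Inhibition of viral replication was scored as loss of reporter luminescence in HFFs infected with HCMV-luciferase (MOI 1 PFU/cell) for 72 h; compounds tested at 2 doses, normalized to buffer and Salinomycin controls.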
MARV entry inh = qHTS for inhibitors of binding or entry into cells for Marburg Virus; Marburg virus pseudotyped entry inhibition, cell reporter; Potency, µM (highest dose often 37.8 µM), for the others: at the top dose activity change, negative = inhibition, usual class: inhibitors; actives 1.8% (n = 300,000); calls by dose curve; tested in HEK293 cells; further: potency means the concentration at half of the fitted maximal effect
The depositor's hits bear a star; i = inactive; ? = inconclusive; . = not tested or not shown; ! = not active in a repeat; [ ] = remark or other dose. On the % scale 0 is the no-effect control and ±100 the full control effect.

SMILES	VACV mCherry inh	Lassa entry inh	Vaccinia Venus	FMDV antiviral	HCMV antiviral	MARV entry inh
CN(C)CCn1cnc2c(c1=N)C(c1ccccc1)c1ccc3ccccc3c1O2 (stereo not given)	.	.	.	0%	-98*	.
CCSc1nnc(NC(=O)C(C)Sc2nc3ccccc3[nH]2)s1 (stereo not given)	-15%	29%	-13%	-17%	-103*	14%
N=c1c2c(ncn1Cc1ccco1)Oc1c(ccc3ccccc13)C2c1ccccc1 (stereo not given)	-30%	?	?	-25%	-38	?
CCN(CC)c1cc(C)c(/C=C/c2ccnc3ccccc23)cc1C	-16%	.	2%	.	.	.
Cc1nc(NC(=O)C(C)(C)C)sc1-c1nc(N)sc1-n1cc(-c2ccccc2)nn1	0%	.	5%	-5%	1	.
CC(=O)OC[C@H]1O[C@H](C#Cc2ccc(C)cc2C)C=C[C@H]1OC(C)=O	.	-33%[14.3 µM]	.	.	.	-2%[14.2 µM]
C=CCN1c2ccccc2Sc2cnccc21	-4%	.	-3%	?	-68*	.
COc1cccc2cc(-c3nc(-c4ccccc4)c(C)s3)c(=O)oc12	29%	.	-8%	.	.	.
COC(=O)c1ccc(NC(=O)CCc2nnc3ccc(N4CCC5(CC4)OCCO5)nn23)cc1	-10%	-17%[46.1 µM]	-1%	28µM*	-16	8%[46.1 µM]
CCCCNC(=S)NCc1ccc2[nH]c3c(c2c1)CCCC3	-23%	.	-21%	0%	-1	.
CCc1ccc(/C=N/NC(=O)c2cc(C3CC3)nc3ccc(Br)cc23)s1	?	?	?	0%	-63*	?
CC(C)c1ccccc1NC(=O)COC(=O)CCN1C(=O)/C(=C\C=C\c2ccccc2)SC1=S	-3%	?	12%	?	-86*	?
CCCCCCOC(=O)C(C#N)c1nc2ccccc2nc1N1CCOCC1 (stereo not given)	.	-20%	.	0%	-38	3%
O=C(NNc1c(Cl)cccc1Cl)c1c(F)cccc1Cl	-3%	1%[46.1 µM]	-7%	-22%	-7	-3%[46.1 µM]
O=C(N[C@H]1CCC(=O)N(CCSc2ccc(Br)cc2)CC1)OCc1ccccc1	-17%	.	-30%	32µM*	-10	.
O=C(O)COc1ccc2c3c(c(=O)oc2c1)CCCC3	i	2%[46.1 µM]	0%	-7%	-80*	0%[46.1 µM]
N#C/C(=C/c1ccc(N2CCCCCC2)o1)c1ccc(Cl)cc1	.	-25%	.	25µM*	.	?
CC(C)(C)c1ccc(-c2noc(CCC(=O)Nc3cccc(Cl)c3)n2)cc1	0%	-22%[46.1 µM]	-6%	-65%	-89*	?
CC(=O)Nc1ccc(OCC(O)Cn2c3ccccc3c3ccccc32)c(C)c1 (stereo not given)	?	?	?	22µM*	-61*	-13%
CCOc1ccc(-c2oc3ccccc3c(=O)c2O)cc1OCC	i	?	-20%	34%	-65*	-26%[46.1 µM]
COc1ccc(NC(=O)CCc2nnc3ccc(N4CCC5(CC4)OCCO5)nn23)cc1	i	-11%[46.1 µM]	-6%	-9%	-26	-7%[46.1 µM]
Cc1oc(-c2ccc(C(=O)Nc3cc(F)ccc3F)cc2)nc1COc1ccccc1	-20%	15%[46.1 µM]	-27%	-27%	-34	.
CCOC(=O)C1=C2C=C(OCC)C=CC2OC1c1ccccc1 (stereo not given)	.	.	.	.	.	-25%[46.1 µM]
Cc1cc(C)cc(NC(=O)Nc2cc(-c3ccccc3)nn2C)c1	0%	4%[46.1 µM]	0%	-4%	-69*	22%[46.1 µM]
COc1cc(C)c(C)cc1S(=O)(=O)N1CCN(Cc2ccccc2)CC1	-16%	1%	-16%	.	-62*	-17%
SMILES	VACV mCherry inh	Lassa entry inh	Vaccinia Venus	FMDV antiviral	HCMV antiviral	MARV entry inh
CC(=O)N1c2ccc(S(=O)(=O)N3CCC(C(=O)Nc4cccc(F)c4)CC3)cc2CC1C (stereo not given)	-14%	4%[46.1 µM]	-17%	?	-61*	-2%[46.1 µM]
COc1cc2ncn(-c3cc(OCc4ccccc4Cl)c(C(N)=O)s3)c2cc1OC	.	0.63µM*	.	.	.	.
CCCN(C(=O)C1CCCN(c2ncnc3c2nc2n3CCCCC2)C1)c1ccccc1C (stereo not given)	.	.	.	.	6	.
Cc1ccc(C(=O)C(C(=O)/C=C/c2ccccc2)=C2SCCCS2)cc1	?	22µM*	?	11µM*	-97*	?
COc1ccc(CCNC(=O)Cn2nc(-c3ccc(Cl)cc3)ccc2=O)cc1OC	-18%	15%[46.1 µM]	-7%	-28%	?	.
CN1CCc2c(n(C[C@H](O)CN3C(=O)c4ccccc4S3(=O)=O)c3ccccc23)C1=O	.	.	.	.	.	-20%
COC(=O)NC(c1ccccc1)c1c[nH]c2ccccc12 (stereo not given)	.	.	.	.	.	-7%[14.2 µM]
N[C@](CC1c2ccccc2Oc2ccccc21)(C(=O)O)[C@H]1C[C@@H]1C(=O)O	-3%	.	0%	-13%	.	.
CC(C)C(O)c1ccc2c(c1)CN(C(=O)c1ccccc1-n1cccn1)CCO2 (stereo not given)	-9%	.	2%	-2%	.	.
CCN(CC)CCOC(=O)c1ccc(NC(=O)c2nn(C)c3c2COc2ccccc2-3)cc1	?	?	?	13%	-87*	-6%[46.1 µM]
CCS(=O)(=O)c1nc2ccccc2n1Cc1ccccc1Cl	i	.	-6%	0%	-67*	.
Cc1nn2c(=O)cc(COC(=O)c3ccc(NC(=O)COc4ccccc4F)cc3)nc2s1	-10%	2%[46.1 µM]	-23%	10µM*	4	.
O=C(CN1C(=O)CC(c2ccc(F)cc2)=Nc2ccccc21)NCc1ccccc1Cl	-25%	1%[46.1 µM]	-20%	5%	-64*	.
CCn1cc(CN2CCC(C(=O)Nc3cccc(-c4cccc(OC)c4)c3)CC2)cn1	-13%	-1%	-7%	-5%	10	21%
O=C(O)CSC1=NS(=O)(=O)c2ccccc21	-5%	.	-7%	.	.	.
Cn1c(SSc2ccc(-c3cccnc3)n2C)ccc1-c1cccnc1	13µM*	?	?	?	-37	13µM*
CCN(CC)c1ccc2c(C)c(-c3ccc(N)cc3)c(=O)oc2c1	.	10µM*	-27%	0%	?	?
O=C(c1cccs1)N1C[C@H](O)[C@H](n2cc(C3CC3)nn2)C[C@@H]1c1ccc(Cl)cc1	.	-15%[46.1 µM]	.	.	.	.
O=C(NNc1nc(-c2ccccc2)cs1)c1cccs1	-30%	?	-16%	22%	-8	?
O=C(Nc1ccc2c(c1)CCC2)C1CCCN(c2ncccn2)C1 (stereo not given)	.	22%	.	0%	123	?
Cc1ccc(S(=O)(=O)N2CCOCC2)cc1C(=O)OCC(=O)c1c(N)n(C)c(=O)n(C)c1=O	.	.	.	-21%	79	.
FC(F)(F)c1ccc(/C=N/NC(=S)NC2CCCCC2)cc1	-8%	-18%	-13%	-14%	0	-1%
O=C(/C=C/c1ccc2ccccc2n1)N1CCN(S(=O)(=O)c2ccccc2F)CC1	.	.	.	?	-97*	.
Cc1c(-c2ccccc2)c(-c2ccc(OCCN(C)C)cc2)n2ccccc12	i	?	-1%	-2%	-74*	?
c1cc(OCCN2CC2)ccn1	-22%	-24%	-10%	-1%	-100*	7.1µM*

Source: PubChem
